# sEH activator: activators of human soluble epoxide hydrolase; P34913; purified human sEH enzymatic activity, activator screen; activation, % at 2 µM; actives 0.04% (n = 91,000); AID 717; in the data active means activation above about 37%
# CYP2C19 inhib: blocks human cytochrome P450 2C19; P33261; AID 778; actives 21% (n = 96,000); CYP2C19 Supersomes, luciferin-H EGE luminescence, 30 min; inhibition, % at 5 µM;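 active means CYP2C19 inhibition above a set limit at 5 µM in the primary screen, cut at about 50% in these data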;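 further: plate controls were negative control wells for no effect and 2.5 mM tranylcypromine positive control for full effect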
# Target sequence (P33261 whole entry, looked up): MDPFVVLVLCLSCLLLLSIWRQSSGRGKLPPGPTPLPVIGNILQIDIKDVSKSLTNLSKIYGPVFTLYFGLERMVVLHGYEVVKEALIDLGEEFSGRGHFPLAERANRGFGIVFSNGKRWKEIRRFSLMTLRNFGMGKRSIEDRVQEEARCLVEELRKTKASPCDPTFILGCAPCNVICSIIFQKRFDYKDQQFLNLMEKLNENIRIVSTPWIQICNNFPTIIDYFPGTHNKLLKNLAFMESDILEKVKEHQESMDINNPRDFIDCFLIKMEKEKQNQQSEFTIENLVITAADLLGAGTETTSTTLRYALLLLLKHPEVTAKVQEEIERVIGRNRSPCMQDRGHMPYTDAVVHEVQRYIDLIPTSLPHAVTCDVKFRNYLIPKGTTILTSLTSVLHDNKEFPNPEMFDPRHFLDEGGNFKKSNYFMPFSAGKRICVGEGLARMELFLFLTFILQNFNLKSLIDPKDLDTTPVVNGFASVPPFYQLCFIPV
# CYP2C9 inhib: human CYP2C9 inhibition. P11712. CYP2C9 Supersomes, luciferin-H conversion, luminescence. inhibition, % at 5 µM. actives 20% (n = 96,000). AID 777;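 active means blocking of liver enzyme CYP2C9 beyond about 50% at 5 µM, limit read from the data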
# CYP2C19 activ: increases human CYP2C19 enzyme activity | P33261 | recombinant CYP2C19, luciferin-H EGE luminescence; active compounds read high; 0 = fully inhibited enzyme, 1 = untreated enzyme | activation factor at 5 µM | 96,000 tested, under 10 active;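 active means activation factor of at least 2 at 5 µM in the primary screen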;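 further: 0 = wells with 2.5 mM tranylcypromine and 1 = vehicle-only wells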
# sEH inhibitor: soluble epoxide hydrolase (human) inhibition. P34913. recombinant human sEH enzymatic activity assay. inhibition, % at 2 µM. actives 0.34% (n = 91,000). AID 707; in the data active means inhibition above about 80%
# CYP2C9 activ: activators of human CYP2C9; P11712; recombinant CYP2C9, luciferin-H conversion, luminescence; active compounds read high; factor 1 = untreated enzyme, 0 = blocked; activation factor at 5 µM; actives 1.4% (n = 96,000); AID 1024;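 active means activation factor of 2 or more for CYP2C9 at a 5 µM dose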;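 further: 0 = sulfaphenazole-blocked wells and 1 = vehicle-only wells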
# An asterisk follows results filed as active; nt = no result shown. In the library only some 27% were active in any assay of this set; here they are far more common.
SMILES,sEH activator,CYP2C19 inhib,CYP2C9 inhib,CYP2C19 activ,sEH inhibitor,CYP2C9 activ
CCCCOC(=O)Cn1cnc2ccc(Br)cc2c1=O,1,30,24,0.7,-2,0.8
Cc1ccc(S(=O)(=O)NC(CC(=O)O)c2ccco2)cc1 (stereo not given),4,29,-6,0.7,-5,1.1
CCC1(CC)C(=O)N(C)C(=O)NC1=NCc1ccccc1,6,12,15,0.9,-4,0.9
COc1ccc(C(=O)Nc2cccc(OC(=O)c3ccc(C)c(C)c3)c2)cc1,0,27,70*,0.7,2,0.3
Nc1c(C(O)(C(F)(F)F)C(F)(F)F)cc(C(O)(C(F)(F)F)C(F)(F)F)c2ccccc12,3,nt,nt,nt,-4,nt
O=C(NCc1ccco1)c1nn2c(C(F)(F)F)cc(-c3cccs3)nc2c1Br,6,15,73*,0.8,-4,0.3
COc1ccc(NS(=O)(=O)c2ccc(NC(=O)c3cnn4c(C(F)F)cc(-c5ccc(C)cc5)nc34)cc2)cc1,16,17,60*,0.8,-9,0.4
Cc1nc(SC(C(=O)c2ccccc2)c2ccccc2)n[nH]1 (stereo not given),0,78*,49,0.2,1,0.5
O=C(c1ccccc1)c1cccc(NC(=O)C2CC2)c1,9,62*,4,0.4,-8,1
COC(=O)c1sc(S(=O)(=O)N2CCC(C(=O)O)CC2)c(C(=O)OC)c1C,-14,3,3,1,15,1
CN(C)c1ccc(N=Cc2nc(-c3ccccc3)oc2O)cc1,6,50*,31,0.5,-8,0.7
c1ccc2[nH]c(CSc3nnc(-c4ccncc4)o3)nc2c1,nt,80*,81*,0.2,nt,0.2
O=C(N/N=C1/CCCc2ccccc21)C(c1ccccc1)c1ccccc1,-9,-12,7,1.1,9,0.9
COc1cccc(CNc2nc3nc(C)cc(=O)n3[nH]2)c1,2,-7,4,1.1,-2,1
O=C(CCN1C(=O)c2ccccc2C1=O)Nc1ccc2c(c1)OCCO2,11,6,12,0.9,-7,0.9
O=C(O)c1cnn2c1NC(c1ccc(F)cc1)CC2C(F)(F)F (stereo not given),-4,7,-6,0.9,7,1.1
Cc1cc(NC(=O)c2cccc(COc3ccc(Br)cc3)c2)no1,-12,14,-9,0.9,11,1.1
Cc1ccc(-c2csc(=S)n2CC(=O)OCC(=O)NCc2ccco2)cc1,7,28,56*,0.7,-8,0.4
Cn1c(CNc2nc(-c3ccccc3)cs2)nnc1SCC(=O)N1CCc2ccccc21,-9,37,33,0.6,14,0.7
c1ccc2c(c1)[nH]c1c(N3CCC4(CC3)OCCO4)ncnc12,19,68*,38,0.3,-17,0.6
CC(C)OC(=O)C(NC(=O)c1ccccc1)=C1CCCCC1,2,14,34,0.9,-2,0.7
O=C(NCc1cccs1)c1cccc(Nc2nc3ccc(Br)cc3[nH]2)c1,-15,33,83*,0.7,14,0.2
CCOC(=O)c1cn2nc(-c3ccc(OCC)cc3)cc2nc1C1CCN(C(=O)OC(C)(C)C)CC1,-9,18,46,0.8,6,0.5
Cc1ccc(N2CC(C(=O)N3CCc4ccccc43)CC2=O)cc1 (stereo not given),nt,3,25,1,nt,0.7
Cc1ccc2cc(C)c(N3CCN(c4ccccn4)CC3)nc2c1,-8,77*,70*,0.2,10,0.3
SMILES,sEH activator,CYP2C19 inhib,CYP2C9 inhib,CYP2C19 activ,sEH inhibitor,CYP2C9 activ
CCCCn1c2nc3ccccc3nc2c2c(=O)n(CCC)cnc21,-5,16,25,0.8,3,0.8
Cc1cccc(-c2noc(CN(C(=O)CCc3ccccc3)C(C)C)n2)c1,6,4,-14,1,-3,1.1
CCOc1ccc(S(=O)(=O)Nc2cc(Sc3ncn[nH]3)c3oc(=O)sc3c2)cc1,-3,69*,67*,0.3,3,0.3
O=C(CN1CCN(Cc2ccccc2)CC1)Nc1ccc(Cl)cn1,1,9,15,0.9,2,0.8
CCOC(=O)c1sc(NC(=O)CSc2nncs2)c(C(=O)OCC)c1C,nt,2,10,1,nt,0.9
COc1ccc(OC)c(S(=O)(=O)Nc2cccnc2)c1,-1,26,1,0.7,4,1
O=C(CCC(=O)NC1CCCCCCC1)Nc1nnc(C(F)(F)F)s1,-10,36,83*,0.6,9,0.2
OCc1ccccc1CNCc1ccccc1,-1,62*,8,0.4,1,0.9
CCOC(=O)N1CCN(C(=O)Cn2nc(C)c3sc4ccccc4c3c2=O)CC1,nt,-6,-30,1.1,nt,1.3
COc1ccc([C@H]2[C@@H](C#N)[C@H](C#N)N3CCCN23)cc1,-2,nt,nt,nt,3,nt
O=S(=O)(c1ccc(Cl)s1)N1CCN(c2ncccn2)CC1,-26,24,43,0.8,29,0.6
COc1cccc(C(=O)/C=C/c2ccc(SC)cc2)c1,4,92*,40,0.1,-3,0.6
COc1ccc(-c2noc(CN(C(=O)c3cccs3)C(C)C)n2)cc1,0,34,68*,0.7,2,0.3
Cc1nn(CC(=O)Nc2ccc3c(c2)oc2ccccc23)c(=O)c2ccccc12,-15,40,1,0.6,14,1
CC1CCCCN1c1nnc(NC(=O)Cn2c(=O)oc3ccccc32)s1 (stereo not given),-4,-7,57*,1.1,3,0.4
CCC(Cc1ccccc1)NC(=O)CSc1ccsc1[N+](=O)[O-] (stereo not given),-52,72*,27,0.3,51,0.7
O=C(c1ccccc1NS(=O)(=O)c1ccc(F)cc1)N1CCCC1,13,31,11,0.7,-10,0.9
Cc1ccc(NC(=O)CSc2nnc(-c3ccccc3Br)o2)cc1C,-13,51*,73*,0.5,12,0.3
C=CCC(C)(NCc1ccccc1)c1ccccc1 (stereo not given),-4,62*,8,0.4,5,0.9
CCOC(=O)c1cccc(NC(=O)CSc2nnc(-c3ccncc3)n2CCCOC)c1,-16,50*,64*,0.5,15,0.4
CCOc1ncccc1C(=O)N(C)CC1COc2ccccc2O1 (stereo not given),-1,85*,63*,0.1,4,0.4
O=C(O)C1C2C=CC3(CN(C/C=C/c4ccccc4)C(=O)C13)O2 (stereo not given),nt,-3,6,1,nt,0.9
COc1ccc(S(=O)(=O)N2Cc3ccccc3CC2C(=O)Nc2ccc3c(c2)OCO3)cc1 (stereo not given),-12,85*,62*,0.2,14,0.4
CCCCCCOC(=O)c1ccccc1NC(=O)/C=C/C(=O)O,-9,4,22,1,13,0.8
CC(=O)Nc1ccc(NS(=O)(=O)Cc2ccccc2)cc1,0,58*,37,0.4,1,0.6
Cc1ccc(-c2noc(CCC(=O)N3CCCc4ccccc43)n2)cc1,-5,85*,95*,0.2,8,0
CCN(CC)CCN(C)Cc1ccc(Br)cc1,4,9,0,0.9,-3,1

# High-throughput results from PubChem BioAssay.
